Screening results as filed in PubChem.
IL-1B inflam inh: inhibitors of inflammasome signaling (IL-1 beta secretion) | THP-1 LPS/ATP IL-1B secretion, AlphaLISA, 16 h; active compounds read low | activity change, % at 57.5 µM | hit rate 4.7% among 360,000 | AID 743279; in the data active = activity change below about -50%; inconclusive = mostly about -30% to -49%
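Secreted IL-1B measured by AlphaLISA bead assay after 16 h compound exposure of THP-1 cells; compounds (final up to 57.5 uM) added 1 h before LPS (250 ng/mL) and ATP (1.25 mM) stimulation; lower signal means less secretion.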
TDP1 cell noCPT: qHTS for Inhibitors of human tyrosyl-DNA phosphodiesterase 1 (TDP1): qHTS in cells in absence of CPT; DT40 Tdp1-/- hTDP1 cells, no CPT, ATP luminescence, 48 h; Potency, µM (doses to about 46.2 µM), without a hit: at the top dose activity change, negative = growth inhibition, actives largely listed as inhibitors; hit rate 15% among 420,000; AID 686978, 2013; also: potency is read from the fitted curve at half-maximal effect; nearly all actives have a fitted effect of over 55% in size
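Compound effects on proliferation are scored in DT40 Tdp1-/-;hTDP1 cells in the absence of CPT. ATP levels (CellTiter-Glo luminescence) are recorded after a ≥48 hr, 37 °C incubation.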
HT1080 IDH1KD tx: toxicity to HT-1080 IDH1 knockdown cells (counter line); HT-1080 IDH1 knockdown viability, ATP luminescence, 48 h; Potency, µM (highest dose often 46.1 µM), without a hit: top-dose activity, negative = toxicity, most hits filed as cytotoxic; hit rate 2% among 360,000; AID 686971;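 also: potency is read from the fitted curve at half-maximal effect; 0% = DMSO wells and -100% = cell-free medium wells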
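% activity derives from luminescence (CellTiter-Glo), normalised to DMSO and no-cell wells. HT-1080-IDH1KD cells, 750/well, had 48 h compound exposure at 37 °C.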
DT40 TDP1 CPT: growth inhibition of DT40 Tdp1-/-;hTDP1 cells with camptothecin (screen for TDP1 inhibitors) | Potency, µM (series often up to 46.2 µM), for the others: top-dose activity change, negative = growth inhibition, actives largely listed as inhibitors | chicken DT40 Tdp1-/-;hTDP1 cells + 20 nM CPT, ATP luminescence, 48 h | AID 686979 | hit rate 12% among 420,000; also: potency is read from the fitted curve at half-maximal effect; nearly all actives have a fitted effect of over 55% in size
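Chicken DT40 Tdp1-/- cells complemented with human TDP1, 400 cells/well, exposed to compounds plus 20 nM camptothecin for at least 48 h at 37 C; viability read as ATP content by CellTiter-Glo luminescence.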
HT1080-NT tox: kills 2HG-producing HT-1080-NT fibrosarcoma cells; HT-1080-NT fibrosarcoma viability, CellTiter-Glo ATP luminescence, 48 h; Potency, µM (series often up to 46.1 µM), for the others: at the top dose activity, negative = less viability, usual class: cytotoxic; hit rate 1.6% among 360,000;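 also: NT is the 2HG producing partner of a matched IDH1 knockdown line; potency is read from the fitted curve at half-maximal effect; 0% = DMSO-treated cells and -100% = media-only wells without cells; nearly all actives have a fitted effect of over 55% in size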
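Toxicity toward the 2HG-producing NT line was scored as %Activity, normalised to DMSO and no-cell wells, from CellTiter-Glo luminescence after 48 hours' treatment.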
uPA generation: cell surface uPA generation inhibition; cell surface uPA generation assay, qHTS; Potency, µM (doses to about 38.3 µM), for the others: at the highest dose activity change, negative = inhibition, usual class: inhibitors; hit rate 0.31% among 330,000; AID 540303; active = well fitted inhibition curve with a large enough effect; inconclusive = small, poorly fitted or top-dose-only effect; inactive = no such curve, though single readings can be large or run the other way; tested in mouse RAW 264.7 cells; also: potency is read from the fitted curve at half-maximal effect; nearly all actives have a fitted effect of over 55% in size
* marks the source's active call; other numbers are inactive results; i = inactive; ? = inconclusive; . = not tested or not shown; [ ] = dose if it differs, or a comment. Sampled rows, rich in hits. Any-hit rate of the full collection: about 19%. Unless noted, calls follow the shape of the dose curve; as a rule, active = well fitted curve in the direction sought with a large enough effect; inconclusive = small, poorly fitted or top-dose-only effect, or another doubt; inactive = no such curve, though single readings can be large; an effect the other way counts as inactive or inconclusive. Unless noted, % is scaled to controls: 0 for no effect and ±100 for the full control effect.

SMILES	IL-1B inflam inh	TDP1 cell noCPT	HT1080 IDH1KD tx	DT40 TDP1 CPT	HT1080-NT tox	uPA generation
Cc1ccc(S(=O)(=O)N2CCCCC2)cc1NC(=O)c1cccs1	-6	-10%	-11%	26µM*	1%	?
CC1CCCC(C)N1C(=O)c1ccccc1Nc1ccc(SC(F)F)cc1 (stereo not drawn)	-23	21µM*	?	23µM*	23µM*	5%
Clc1cccc2c1Sc1ccccc1CC2N1CCNCC1 (stereo not drawn)	.	18µM*	18µM*	18µM*	23µM*	5%
COc1ccccc1N1CCN(c2cc(C)nc3nc(-c4ccc(Cl)cc4)nn23)CC1	.	?	.	-19%	.	.
COc1ccc(C(=O)Nc2ccccc2C)cc1S(=O)(=O)N1CCOCC1	-11	13%	10%	20%	24%	-5%
CSc1nc(N)c(NC(=O)c2ccc(Br)o2)c(=O)[nH]1	i	?	-1%	-12%	-1%	-7%
NC(=O)Cc1ccc(Nc2nnc(-c3ccccc3)c3ccccc23)cc1	-15	0%	17%	7%	17%	0%
CC1(c2ccc(OC(F)F)cc2)NC(=O)N(CC(=O)Nc2ccc(N3CCCCC3)cc2)C1=O (stereo not drawn)	-12	?	-3%	?	-5%	1%
CC(=O)c1ccc(S(=O)(=O)N2CCC(c3nc4ccccc4[nH]3)CC2)cc1	8	?	-6%	?	-1%	-1%
CCOC(=O)CSc1nc2c(sc(=S)n2-c2ccccc2OC)c(=O)n1Cc1ccco1	10	-1%	0%	-15%	-18%	.
COc1ccc(NC(=O)Nc2nnc(N3CCCCCC3)s2)c(OC)c1	.	18µM*	.	?	.	.
Cc1nc2ccccn2c1C(=O)CSc1cccc(Cl)c1	-70*	?	-5%	?	1%	3%
COC1=CC(=O)C(OC)=C(OC)C1=O	-102*	1.2µM*	?	0.73µM*	-8%	-24%
O=[N+]([O-])c1ccc(NNC(=S)Nc2ccc(F)cc2)cc1	-59*	3.3µM*	?	4.6µM*	?	-1%
Cc1ccc2c(c1)cc(CN(CCc1ccccc1)C(=O)N1CCOCC1)c1nnnn12	1	?	-3%	-21%	-3%	-2%
N#CC(C#N)=C(Nc1ccc(F)cc1)SCc1cccc(Br)c1	-96*	2.3µM*	18µM*	2.9µM*	9.2µM*	-16%
COC(=O)c1ccccc1NC(=O)c1ccc(-c2nc(CSc3ccc(C)cc3)c(C)o2)cc1	.	0%	.	-9%	.	.
O=C(CN1CCc2ccccc2C1)Nc1cc(S(=O)(=O)N2CCOCC2)ccc1N1CCCC1	-19	?	7%	15µM*	5%	25%
COCCNC(=O)c1onc(CSc2nc3ccccc3[nH]2)c1C(=O)NCCOC	15	?	11%	-26%	12%	-2%
CCc1ccc(NC(=O)N2CCN(c3nnc(C)c4c(C)n(-c5ccc(Cl)cc5)nc34)CC2)cc1	.	23µM*	.	?	.	.
COc1ccc(CCC(=O)NO)cc1	.	16µM*	.	11µM*	.	.
COc1ccc(OC)c(N(CC(=O)NCCSCc2ccco2)S(=O)(=O)c2ccccc2)c1	4	15µM*	-1%	?	1%	3%
CCOC(=O)c1cnc2ccc(C(=O)OC)cc2c1Nc1ccc2c(c1)OCCO2	31	?	23%	?	16%	8%
Cc1nc(Nc2cccc(O)c2)c2c3c(sc2n1)CCC3	-12	21µM*	-26%	18µM*	?	-2%
Cc1nnc(SCC(=O)Nc2sc3c(c2C#N)CCCCC3)n1N	29	-22%	-4%	9%	-4%	2%
SMILES	IL-1B inflam inh	TDP1 cell noCPT	HT1080 IDH1KD tx	DT40 TDP1 CPT	HT1080-NT tox	uPA generation
COc1ccc(-c2nc(NC(=O)C3CCN(c4nc5ccccc5o4)CC3)sc2C)cc1	-27	?	?	16µM*	?	-4%
Cc1ccc2c(c1)cc(CN(Cc1ccc3c(c1)OCO3)C(=O)c1ccccc1)c1nnnn12	-26	21µM*	15%	?	17%	5%
COc1ccc(OCC(O)CNC(C)c2ccccc2)cc1 (stereo not drawn)	-12	?	-23%	?	-25%	9%
Fc1ccc(NC(=S)Nc2cc(Cl)ccc2Cl)cc1	18	?	6%	5.8µM*	8%	-1%
C=CCNc1ncnc2c1cnn2-c1ccc(C)cc1C	-9	?	2%	-4%	-3%	0%
CC(C)N1C(=O)c2ccccc2NC(=O)C1C(=O)NC1CC1 (stereo not drawn)	36	17%	?	6%	22%	.
Cc1ccc(-c2ccc(=O)n(Cc3c(F)cccc3Cl)n2)cc1	-29	18µM*	-8%	?	-12%	-5%
CCc1cc(=O)oc2c3c(cc(OCC(=O)NCc4ccco4)c12)OC(C)(C)CC3	0	?	-6%	?	-8%	-6%
Cc1cccc(-c2ncc(CN3CCCC(CO)(Cc4ccccc4C)C3)cn2)c1 (stereo not drawn)	-3	-25%	-15%	23µM*	-6%	14%
Cc1ccc(C(=O)O)cc1N1C(=O)c2cccc3c([N+](=O)[O-])ccc(c23)C1=O	0	6.5µM*	?	6.5µM*	16µM*	?
COc1cccc(-c2cc(NCc3cnc(C)cn3)ncn2)c1	.	-13%	.	7%	.	.
CCCn1c(N)c(Sc2ccccc2[N+](=O)[O-])c(=O)n(CCC)c1=O	7	?	3%	-27%	0%	1%
S=c1[nH]nc(-c2cc(-c3ccccc3)n[nH]2)n1/N=C/C(Br)=C/c1ccccc1	-99*	2.6µM*	5.8µM*	2.9µM*	7.3µM*	-7%
CCOC(=O)c1c(NC(=O)C2=C(C)NC(=S)NC2c2ccc(F)cc2F)sc(C)c1C (stereo not drawn)	?	?	?	?	-16%	-5%
O=C(NCc1ccco1)c1cccnc1Cl	8	5%	6%	-1%	-1%	2%
O=C(O)CCNC(=O)c1ccc(NC(=O)Cc2ccc(Cl)cc2)cc1	0	-11%	18%	14%	24%	2%
c1ccc(C(c2ccccc2)c2noc(CN3CCN(C4CCCC4)CC3)n2)cc1	-15	21µM*	-9%	?	-9%	-24%
CN(N)c1nc(-c2ccccc2)cc(-c2ccccc2)n1	-64*	?	-5%	?	0%	-3%
